# The panel holds about 83,000 compounds, 20% with a hit somewhere; the sample as a whole holds those more often.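 Each cell line was grown in a 96-well plate and treated with one concentration of compound for 48 hours. Values below 10 were considered active.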 The source made the active and inactive calls.
# System: SK-OV-3 ovarian
# Assay: NCI-60 one-dose screen, 48 h (100 = growth as untreated, 0 = no growth, -100 = all killed)
# Conditions: 10 µM unless noted
row,SMILES,growth
1,COC(=O)Cc1cc(COC(C)=O)ccc1C,125% (inactive)
2,Cc1ccc(/C=N/NC(N)=S)s1,111% (inactive)
3,Cc1cc(=O)n(Nc2ccccc2)c(O)c1C#N,99.6% (inactive)
4,CN(C)c1ccc(O)c2c1CC1CC3C(N(C)C)C(=O)C(C(N)=O)=C(O)C3(O)C(=O)C1=C2O (configuration not stated),45.2% (inactive)
5,CC(=O)c1ccc(C)cc1,121% (inactive)
6,O=C1Nc2ccccc2/C1=C\c1ccccc1O,94.7% (inactive)
7,CCOC(=O)Nc1nccs1,99.9% (inactive)
8,CCNC(=O)Oc1ccc[nH]c1=O,103% (inactive)
9,Cc1nc(C)c(C(=O)O)cc1C(=O)O,104% (inactive)
10,CC(=O)OCC1OC(n2cnc3c(=S)nc(N)[nH]c32)C(OC(C)=O)C1OC(C)=O (configuration not stated),50.1% (inactive)
11,CC(CO)(CO)C(=O)O,105% (inactive)
12,CCOC(=O)CNC,106% (inactive)
13,CC(c1ccccc1)N(C)C (configuration not stated),103% (inactive)
14,COC1CC(OC(=O)c2ccc([N+](=O)[O-])cc2)C(COC(=O)c2ccc([N+](=O)[O-])cc2)O1 (configuration not stated),107% (inactive)
15,Nc1cccc2cccc(O)c12,100% (inactive)
16,CC(CCC#N)(CCC#N)C(=O)c1ccccc1,115% (inactive)
17,O=[N+]([O-])c1c(Cl)ncnc1Cl,104% (inactive)
18,NS(=O)(=O)c1cc(=O)[nH]c(=O)[nH]1,108% (inactive)

row,SMILES,growth
1,COc1ccc2c(Cl)cc(NC(=O)Nc3c(C)cccc3C)nc2c1,-6.49% (active)
2,CC(=O)c1cccc(O)c1,104% (inactive)
3,Cc1nc(O)cc(=O)[nH]1,121% (inactive)
4,Cc1ccc(C)c2c1CCC2=O,121% (inactive)
5,O=C(OC1CCCC1)c1ccccc1Cl,108% (inactive)
6,CC(C)c1ccc(C(=O)OCCCl)cc1,101% (inactive)
7,CCCCNC(=O)c1ccc(OCC)cc1,98.7% (inactive)
8,N#Cc1ccc(OC(=O)Nc2cc(Cl)cc(Cl)c2)cc1,-6.95% [100 µM] (active)
9,CCOC(=O)C(C#N)=C1CCN(C)CC1,118% (inactive)
10,COC(CCCl)c1ccc(Cl)cc1 (configuration not stated),106% (inactive)
11,CCOc1ccc(C(=O)NCC(C)C)cc1,99.7% (inactive)
12,COc1ccc(C2CCCCC2=O)cc1 (configuration not stated),103% (inactive)
13,O=S(=O)(c1ccc(NC(=S)NCc2cccnc2)cc1)N1CCCCC1,79.3% (inactive)
14,Cc1ccc(NC(=O)c2ccccc2Cl)cc1,124% (inactive)
15,Nc1ccccc1SC1CC(=O)N(c2ccc(Cl)c(Cl)c2)C1=O (configuration not stated),90.5% (inactive)
16,OCC1CCC(O)C(CO)N1 (configuration not stated),118% (inactive)
17,CCCCCCCCNC(=O)C(C)C,105% (inactive)
18,N#C/C(=C\c1ccc2c(c1)OCO2)c1ccccc1,87.3% (inactive)

# System: IGROV1 ovarian
# Assay: as above
# Conditions: 10 µM unless noted
row,SMILES,growth
1,COC(=O)Cc1cc(COC(C)=O)ccc1C,107% (inactive)
2,Cc1ccc(/C=N/NC(N)=S)s1,113% (inactive)
3,Cc1cc(=O)n(Nc2ccccc2)c(O)c1C#N,101% (inactive)
4,CN(C)c1ccc(O)c2c1CC1CC3C(N(C)C)C(=O)C(C(N)=O)=C(O)C3(O)C(=O)C1=C2O (configuration not stated),38.4% (inactive)
5,C/C(=N\N=C(/C)c1cccc([N+](=O)[O-])c1)c1cccc([N+](=O)[O-])c1,104% (inactive)
6,CC(=O)c1ccc(C)cc1,98.1% (inactive)
7,O=C1Nc2ccccc2/C1=C\c1ccccc1O,17.9% (inactive)
8,CCOC(=O)Nc1nccs1,97.2% (inactive)
9,CCNC(=O)Oc1ccc[nH]c1=O,97.9% (inactive)
10,Cc1nc(C)c(C(=O)O)cc1C(=O)O,124% (inactive)
11,CC(=O)OCC1OC(n2cnc3c(=S)nc(N)[nH]c32)C(OC(C)=O)C1OC(C)=O (configuration not stated),96.6% (inactive)
12,CC(CO)(CO)C(=O)O,126% (inactive)
13,CC(c1ccccc1)N(C)C (configuration not stated),152% (inactive)
14,COC1CC(OC(=O)c2ccc([N+](=O)[O-])cc2)C(COC(=O)c2ccc([N+](=O)[O-])cc2)O1 (configuration not stated),126% (inactive)
15,Nc1cccc2cccc(O)c12,76% (inactive)
16,CC(CCC#N)(CCC#N)C(=O)c1ccccc1,125% (inactive)
17,O=[N+]([O-])c1c(Cl)ncnc1Cl,117% (inactive)
18,NS(=O)(=O)c1cc(=O)[nH]c(=O)[nH]1,121% (inactive)

row,SMILES,growth
1,COc1ccc2c(Cl)cc(NC(=O)Nc3c(C)cccc3C)nc2c1,52.3% (inactive)
2,CC(=O)c1cccc(O)c1,106% (inactive)
3,Cc1nc(O)cc(=O)[nH]1,106% (inactive)
4,Cc1ccc(C)c2c1CCC2=O,117% (inactive)
5,O=C(OC1CCCC1)c1ccccc1Cl,106% (inactive)
6,CC(C)c1ccc(C(=O)OCCCl)cc1,109% (inactive)
7,CCCCNC(=O)c1ccc(OCC)cc1,108% (inactive)
8,N#Cc1ccc(OC(=O)Nc2cc(Cl)cc(Cl)c2)cc1,18% [100 µM] (inactive)
9,CCOC(=O)C(C#N)=C1CCN(C)CC1,96.9% (inactive)
10,COC(CCCl)c1ccc(Cl)cc1 (configuration not stated),100% (inactive)
11,CCOc1ccc(C(=O)NCC(C)C)cc1,110% (inactive)
12,COc1ccc(C2CCCCC2=O)cc1 (configuration not stated),118% (inactive)
13,O=S(=O)(c1ccc(NC(=S)NCc2cccnc2)cc1)N1CCCCC1,62% (inactive)
14,Cc1ccc(NC(=O)c2ccccc2Cl)cc1,93.8% (inactive)
15,Nc1ccccc1SC1CC(=O)N(c2ccc(Cl)c(Cl)c2)C1=O (configuration not stated),105% (inactive)
16,OCC1CCC(O)C(CO)N1 (configuration not stated),110% (inactive)
17,CCCCCCCCNC(=O)C(C)C,107% (inactive)
18,N#C/C(=C\c1ccc2c(c1)OCO2)c1ccccc1,62.8% (inactive)
